Test results reported in PubChem BioAssay (NCATS).
Records with an inconclusive call do not appear. Entries that show only a call come without a potency. Activity calls are given as the source filed them. Unless noted, the call rests on the fitted dose curve; in most records, active means well fitted curve in the direction sought with a large enough effect; inconclusive means small, poorly fitted or top-dose-only effect, or another doubt; inactive means no such curve, though single readings can be large; an effect the other way counts as inactive or inconclusive.

Tests used:
[1] = qHTS for Inhibitors of the Functional Ribonucleoprotein Complex (vRNP) of Lassa (LASV) Arenavirus: LASV Primary Screen - GLuc reporter signal (AID 1347082; calls by dose curve; tested in HEK293 reporter line; further: series mostly up to about 57 µM; nearly all actives have a fitted effect of over 60% in size)
[2] = qHTS for Inhibitors of the Functional Ribonucleoprotein Complex (vRNP) of Lassa (LASV) Arenavirus: Viability assay - alamar blue signal for LASV Primary Screen (AID 1347083; calls by dose curve; tested in HEK293 reporter line; further: series mostly up to about 57 µM; nearly all actives have a fitted effect of over 80% in size)
[3] = qHTS for Inhibitors of the Functional Ribonucleoprotein Complex (vRNP) of Lymphocytic Choriomeningitis Arenaviruses (LCMV): Viability assay - alamar blue signal for LCMV Primary Screen (AID 1347085; calls by dose curve; tested in HEK293 reporter line; further: series mostly up to about 57 µM; nearly all actives have a fitted effect of over 80% in size)
[4] = molecular target: Nucleoprotein (Lymphocytic choriomeningitis virus (strain Armstrong)) (UniProt P09992); experiment: qHTS for Inhibitors of the Functional Ribonucleoprotein Complex (vRNP) of Lymphocytic Choriomeningitis Arenaviruses (LCMV): LCMV Primary Screen - GLuc reporter signal (AID 1347086; calls by dose curve; further: series mostly up to about 57 µM; nearly all actives have a fitted effect of over 70% in size)
[5] = qHTS of pediatric cancer cell lines to identify multiple opportunities for drug repurposing: Primary screen for TC32 cells (AID 1347089); further: nearly all actives have a fitted effect of over 60% in size
In short: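 Luminescent ATP read-out (CellTiter-Glo) of metabolically active TC32 cells after 48 h exposure. Concentration-response curves came from 11-point (MIPE, 0.78 nM–46 µM) or 8-point (NPC, 0.59 nM–46 µM) primary titrations; follow-up used 11 points.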

[6] = qHTS of pediatric cancer cell lines to identify multiple opportunities for drug repurposing: Primary screen for DAOY cells (AID 1347090); further: series mostly up to about 46 µM; nearly all actives have a fitted effect of over 55% in size
In short: (§1)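 Eight- or eleven-point concentration series, 48 h treatment at 37 degrees C in growth media; readout CellTiter-Glo luminescence. Potency and efficacy were taken from the concentration-response curves.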

[7] = qHTS of pediatric cancer cell lines to identify multiple opportunities for drug repurposing: Primary screen for SJ-GBM2 cells (AID 1347091); further: potency means the concentration at half of the fitted maximal effect
In short: as §1

[8] = qHTS of pediatric cancer cell lines to identify multiple opportunities for drug repurposing: Primary screen for A673 cells (AID 1347092); further: nearly all actives have a fitted effect of over 45% in size
In short: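 Cell viability of A673 measured by CellTiter-Glo ATP luminescence after 48 hours compound exposure. Dilution series spanned 0.78 nM to 46 µM (MIPE, 11-point) or 0.59 nM to 46 µM (NPC, 8-point); bortezomib 2.3 uM positive control.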

[9] = qHTS of pediatric cancer cell lines to identify multiple opportunities for drug repurposing: Primary screen for SK-N-MC cells (AID 1347093); further: series mostly up to about 46 µM
In short: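 Metabolically active cells were quantified by ATP-dependent luminescence (CellTiter-Glo, 15 min at room temperature) following 48 h treatment. Cells had been plated at 500-1,000 per well and settled for 5 h beforehand.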

Nucleoprotein (Lymphocytic choriomeningitis virus (strain Armstrong)), sequence (P09992 whole entry, looked up): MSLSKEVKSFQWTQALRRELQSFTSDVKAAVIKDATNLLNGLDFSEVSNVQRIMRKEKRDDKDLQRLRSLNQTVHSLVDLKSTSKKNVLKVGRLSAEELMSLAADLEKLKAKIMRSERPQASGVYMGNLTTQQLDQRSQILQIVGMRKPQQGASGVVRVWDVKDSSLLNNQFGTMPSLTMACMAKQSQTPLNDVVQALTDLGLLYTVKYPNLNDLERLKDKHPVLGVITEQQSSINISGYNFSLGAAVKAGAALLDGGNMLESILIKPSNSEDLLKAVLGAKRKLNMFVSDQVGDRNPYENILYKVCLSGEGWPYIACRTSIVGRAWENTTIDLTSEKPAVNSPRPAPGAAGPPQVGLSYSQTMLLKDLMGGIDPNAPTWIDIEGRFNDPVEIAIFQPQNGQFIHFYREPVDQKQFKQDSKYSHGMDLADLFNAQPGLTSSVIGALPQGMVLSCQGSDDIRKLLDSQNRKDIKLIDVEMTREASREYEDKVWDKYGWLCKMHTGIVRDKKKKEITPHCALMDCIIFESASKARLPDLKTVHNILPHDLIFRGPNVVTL

| Compound | Potency [1] | Potency [2] | Potency [3] | Potency [4] | Potency [5] | Potency [6] | Potency [7] | Potency [8] | Potency [9] |
| --- | --- | --- | --- | --- | --- | --- | --- | --- | --- |
| CC[C@H]1OC(=O)[C@H](C)[C@@H](O[C@H]2C[C@@](C)(OC)[C@@H](O)[C@H](C)O2)[C@H](C)[C@@H](O[C@@H]2O[C@H](C)C[C@H](N(C)C)[C@@H]2O)[C@](C)(O)C[C@@H](C)CN(C)[C@H](C)[C@@H](O)[C@]1(C)O | inactive | inactive | inactive | inactive |  |  |  |  |  |
| CC(C)c1ccc2oc3nc(N)c(C(=O)O)cc3c(=O)c2c1 | inactive | inactive | inactive | inactive |  |  |  |  |  |
| CC(=O)OCC[N+](C)(C)C | inactive | inactive | inactive | inactive |  |  |  |  |  |
| NCCS(=O)(=O)O | inactive | inactive | inactive | inactive |  |  |  |  |  |
| Cc1oc(=O)oc1CN1CCN(c2cc3c(cc2F)c(=O)c(C(=O)O)c2n3C(C)S2)CC1 (stereo not given) | inactive | inactive | inactive | inactive |  |  |  |  |  |
| CC(C)=CC1C(C(=O)OCN2C(=O)C3=C(CCCC3)C2=O)C1(C)C (stereo not given) | inactive | inactive | inactive | inactive | inactive | inactive | 21.1 µM (active) | inactive |  |
| CCC(C)C(C)(COC(N)=O)COC(N)=O (stereo not given) | inactive | inactive | inactive | inactive | inactive | inactive | inactive | inactive | inactive |
| O=[N+]([O-])O[C@H]1CO[C@H]2[C@@H]1OC[C@H]2O[N+](=O)[O-] | inactive | inactive | inactive | inactive | inactive | inactive | inactive | inactive | inactive |
| COc1ccc2c3c1O[C@H]1[C@H](O)CC[C@H]4[C@@H](C2)N(C)CC[C@@]341 | inactive | inactive | inactive | inactive | inactive | inactive | inactive | inactive | inactive |
